The values below come from PubChem BioAssay AID1362 (SRMLSC, 2008).

This assay in a line: growth inhibition of WT strain, primary screen, mitochondrial fusion inhibitor project, WT and mutant strains, chemical genetic (AID 1362). Particulars: mitochondrial fusion phenotypic screen, at 10 µM.
Where [1] appears, read: WT strain, growth inhibition, stronger effect = higher value.

In all, about 190,000 compounds went through this assay and about 4,000 (2.1%) were called active. Cut-off read from the data, not from the text of the source: active = inhibition above about 58%; inactive = the rest, inconclusive results apart; tested in S. cerevisiae. This excerpt belongs to a sample that is enriched for actives.

In the case of `NC(=O)c1ccc(NC(=O)COC(=O)c2c3c(nc4ccccc24)/C(=C\c2ccc4c(c2)OCO4)CCC3)cc1`, the inhibition was 62.3% (active) under setting [1] and -2.13% (mutant strain inhibition).
The matching figures for `CN(C)CCCNC(=S)NCc1ccc(Cl)cc1`: -0.46% (inactive) and 2.88%.
The matching figures for `CCN(CC)CCN(C(=O)c1ccc(N2C(=O)CCC2=O)cc1)c1nc2cc3c(cc2s1)OCO3`: 2.8% (inactive) and -0.18%.
The matching figures for `CCc1ccc(OCC(=O)OCC(=O)c2c(N)n(C)c(=O)n(C)c2=O)cc1`: -10.7% (inactive) and -9.86%.
With `COc1ccc(/C=N/NC(=O)CNC(=O)c2ccc(S(=O)(=O)N3CCCC3)cc2)c(OC)c1`, the inhibition under setting [1] was 7.02% (inactive) and the inhibition (mutant strain inhibition) is 8.18%.
The matching figures for `CC(=O)c1cccc(-n2nnnc2SCC(=O)NNC(=O)C2CCCCC2)c1`: 6.05% (inactive) and 12.8%.
Take `O=C(CSc1ncn[nH]1)NCc1ccc2c(c1)OCO2`: the inhibition was -7.65% (inactive) under setting [1] and 6.4% (mutant strain inhibition).
As to `O=c1[nH]n(-c2cccc(Cl)c2)c2ncccc12`, the inhibition runs as follows: under setting [1], 3.71% (inactive); (mutant strain inhibition) 33.7%.
The matching figures for `CCS(=O)(=O)Nc1cccc(-c2cc(-c3ccccc3)c3cc(C)ccc3n2)c1`: 69.3% (active) and -17.6%.
The corresponding values for `Cc1cccc(C)c1NC(=S)N(Cc1cccnc1)Cc1ccccc1Cl` are -4.3% (inactive) and -19.8%.
`C/C(=C\C(=O)c1cccnc1)Nc1ccc(C)c(C)c1`: the inhibition was 21.1% (inactive) under setting [1] and 23% (mutant strain inhibition).
The matching figures for `O=C(NC1CC1)C1CCCN(C(=O)NC2CCCCC2)C1` (stereo not drawn): -6.93% (inactive) and -6.42%.
The matching figures for `Cc1nc(NCCN)c(C#N)c2c1COC(C)(C)C2`: 24.4% (inactive) and 10.2%.
The matching figures for `COc1ccc2c(c1)CCc1c(C(=O)N3CCCC3)noc1-2`: -10.3% (inactive) and -6.91%.
Consider `COCCN(C(=O)C(C)C)c1nnc(-c2ccc(C(C)(C)C)cc2)s1`, for which the inhibition under setting [1] was 59% (active) and the inhibition (mutant strain inhibition) was 10%.
For `O=C(COc1ccc(Cl)cc1[N+](=O)[O-])N1CCCCC1`, the inhibition under setting [1] is 1.62% (inactive) and the inhibition (mutant strain inhibition) came to -14.6%.
For the compound `Cc1ccc(NC(=S)N(CCCN2CCCC2)Cc2cccn2Cc2ccc(Cl)cc2)cc1`, the inhibition is, setting by setting: under setting [1], 83.8% (active); (mutant strain inhibition) 31.5%.
The corresponding values for `CCN1CCC2(CCN(Cc3cn[nH]c3-c3ccc(OC)c(F)c3)C2)C1` (stereo not drawn) are -2.46% (inactive) and -5.08%.
The matching figures for `O=C(Nc1ccc2ccccc2c1)/C(=C/c1cccc(Br)c1)NC(=O)c1ccco1`: 17.2% (inactive) and 10.9%.
The corresponding values for `Cc1ccc(Nc2nnc(SCC(=O)c3cc4ccccc4o3)s2)cc1C` are 0.56% (inactive) and 20.2%.
For `Cc1ccccc1NCC(=O)N/N=C\c1ccc([N+](=O)[O-])s1`, the inhibition under setting [1] is 66.5% (active) and the inhibition (mutant strain inhibition) was 43.8%.
The corresponding values for `COc1ccc(C2CC(c3cccs3)=NN2C(=O)CSc2nncs2)cc1OC` (stereo not drawn) are -1.36% (inactive) and -8.65%.
The matching figures for `Cc1ccc(NC(=O)OCc2cncs2)cc1`: -3.01% (inactive) and 3.18%.
The matching figures for `C=CCN(CC=C)CCOc1ccccc1[N+](=O)[O-]`: 1.42% (inactive) and 1.87%.
